The panel holds about 83,000 compounds, 20% with a hit somewhere; the sample as a whole holds those more often.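 Assay: single dose, 48 h. Readout: percent growth (0 = no net growth; negative = cell death). Active: <10.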 Unmarked numbers belong to inactive results. The source made the active and inactive calls.

In this assay the test system is KM12 colon. The assay can be described thus: NCI-60 one-dose screen, 48 h (100 = growth as untreated, 0 = no growth, -100 = all killed). As to conditions: 10 µM. The method, then:
Growth inhibition of the KM12 human tumor cell line is measured as a screen for anti-cancer activity. Cells are grown in 96 well plates and exposed to the test compound for 48 hours. Compounds are tested at a single concentration, which is 10^-5 M for most compounds. The reported endpoint is percent growth (GI% or GIPRCNT), where numbers from 0 - 100% represent growth inhibition, and numbers from -100% - 0 represent cell death. For example, a value of 40 represents 60% growth inhibition. A value of 0 means no net growth occurred over the course of the experiment. A value of -40 indicates 40% of cells at the beginning of the experiment died by the end of the experiment. A value of -100 means all cells are dead at the end of the experiment.
NCI-60 Human Tumor Cell Lines Screen was performed using the standard one-dose NCI protocol, which is described in more detail at https://dtp.cancer.gov/discovery_development/nci-60/default.htm.
Compounds with GIPRCNT values below 10 were considered active. Activity score was based on GIPRCNT using the following formula: […]
Score is 0 for GIPRCNT values of 100 or above, 50 for GIPRCNT values of 0, and 100 for GIPRCNT values of -100.
For the compound `CCOC(=O)c1ccc(NC(=S)P(=O)(c2ccccc2)c2ccccc2)cc1`, the growth was 96.2%.

On to `Nc1ccc(N=Nc2ccc(S(=O)(=O)O)cc2)c2ccccc12`, for which the growth was 99.2%. For `CC(C)COC(=O)COC(=O)OCCOCCOC(=O)OCC(=O)OCC(C)C` the value was 104%.

Regarding `O=[N+]([O-])c1ccc(O)c(S(=O)(=O)O)c1`, the growth was 111%. For the compound `Cn1cnc2nc(Cl)nc(Cl)c21`, the growth is -40.8% (active).

Consider `CCCC(=O)Nc1ccc2c(c1)CN1C(=O)c3ccccc3C1=N2`, for which the growth was 97.5%. For `COC(=O)c1ccc(NC(=O)CCl)cc1` the value was 83.6%. Regarding `CCCCCCCCO`, the growth is 108%. For the compound `CC(=O)CC(=O)N(C)C`, the growth is 102%.

For `CC(C)=C(NC(=O)c1ccccc1)C(=O)O`, the growth was 99.6%. With `OCC1OC(OC2C(O)C(CO)OC2(CO)OC2OC(CO)C(O)C(O)C2O)C(O)C(O)C1O` (stereo not given), the growth was 109%.

As to `CCOc1ccc(Br)cc1/C=N\N=C\c1cc(Br)ccc1OCC`, the growth was 94.2%. Take `Cc1ccc(CCCC(=O)O)c(C)c1`: the growth is 107%. In the case of `O=c1cc(-c2ccccc2)[nH]c2c1CCCC2`, the growth was 26.3%.

Turning to `O=C(O)CCC(=O)OC(C1CO1)C(OC(=O)CCC(=O)O)C1CO1` (stereo not given), the growth was 101%. `O=C(Cc1ccccc1)Cc1ccccc1`: the growth is 103%. For `CC(C)CCCC(=O)O` the value was 102%; for `CC(CN1CCCCC1)NC(=O)c1scnc1-c1ccccc1` (stereo not given), 106%.

As for `O=[N+]([O-])c1cccc(C(F)(F)F)c1`, the growth is 119%. In the case of `COc1cc(-c2ccc(NC(=O)NC3CC3)c(OC)c2)ccc1NC(=O)NC1CC1`, the growth is 71.8%.

`O=C1c2ccccc2C(=O)N1OCc1ccccc1`: the growth was 105%. For `CC1=NN(c2ccccc2)C(=O)/C1=C\N1CC(=O)NC1=S` the value was 103%; for `CCc1nn(Cc2ccccc2)c2nc(C)c(CCc3ccccc3)c(Cl)c12`, 101%. For `Cc1ccc(S(=O)(=O)O)c(C)c1`, the growth was 109%. The value for `COc1ccc(C(=O)C(Br)C(Br)C(=O)O)cc1` (stereo not given) was 111%. On to `CCOC(=O)c1cc2cccc(OC)c2oc1=O`, for which the growth is 113%. Consider `CCNCCCCNCCCCNCCCCNCCCCNCC`, for which the growth is 62.1%. Turning to `c1ccc2c(c1)Sc1ccccc1S2`, the growth is 108%.

Consider `COc1cc(CN)ccc1O`, for which the growth is 104%.

For the compound `C/C(=C\c1ccc([N+](=O)[O-])cc1)C(=O)O`, the growth was 103%. For the compound `Cc1ccc(O)c(C(=O)c2ccccc2)c1`, the growth is 106%.

Turning to `c1cc[n+](C2c3ccccc3C([n+]3ccccc3)c3ccccc32)cc1` (stereo not given), the growth is 56.7%. With `CN(C)c1ccc2oc(=O)c3ccccc3c2c1`, the growth is 90.9%. In the case of `C[C@@H](c1ccccc1)[C@@H](C(=O)O)c1ccccc1`, the growth was 109%.

For the compound `CC1(C)N=C(N)N=C(N)N1c1ccc(Cl)cc1`, the growth was 50.1%. As for `C/C(O)=C(\C=N\C(N)=S)C(=O)Nc1ccccc1`, the growth was 104%. As to `COc1ccccc1C1OC2=Nc3cc(C)c(C)cc3NC2C1=O` (stereo not given), the growth is 93%. In the case of `Oc1ccc2c(c1)OCC1(O)Cc3cc(O)c(O)cc3C21` (stereo not given), the growth was 96.5%. For the compound `O/N=C/c1ccc(O)cc1O`, the growth was 99%. As for `CC(C)=NNc1ccc([N+](=O)[O-])cc1[N+](=O)[O-]`, the growth is 86.4%.

Source of the values: PubChem BioAssay (NCI).
